# Most compounds without a hit are left out; they make up all but 18% or so of the library.
# Gal4-VP16 FLuc: Gal4-VP16 reporter inhibition counter-screen. Drosophila S2 Gal4-VP16 UAS-luciferase, luminescence, 20 h. Potency, µM (highest dose often 53.6 µM), for the others: top-dose activity, negative = inhibition, most hits filed as inhibitors. 3.5% of 310,000 active;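 further: Gal4-VP16 expression switched on by copper sulfate through the metallothionein promoter; potency means the concentration at half of the fitted maximal effect; nearly all actives have a fitted effect of over 50% in size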
# DT40 TDP1 no CPT: qHTS for Inhibitors of human tyrosyl-DNA phosphodiesterase 1 (TDP1): qHTS in cells in absence of CPT; DT40 Tdp1-/- hTDP1 cells, no CPT, ATP luminescence, 48 h; Potency, µM (series often up to 46.2 µM), for the others: top-dose activity change, negative = growth inhibition, usual class: inhibitors; AID 686978, 2013; 15% of 420,000 active; further: potency means the concentration at half of the fitted maximal effect; nearly all actives have a fitted effect of over 55% in size
#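 Stably hTDP1-transfected Tdp1-null chicken DT40 cells were treated with library compounds minus camptothecin and grown for at least 48 hr at 37 °C, after which cellular ATP was quantified by luminescence.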
# LDHA block: LDHA (human) enzyme inhibition | P00338 | AID 1347041 | activity change, % (values are at about 110 or 230 µM) | purified LDHA, NADH/diaphorase-resazurin fluorescence; active compounds read low | 0.15% of 480,000 active; in the data active means activity change below about -30%; inconclusive means mostly about -25% to -30%;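 further: plate controls were DMSO wells for no effect and wells without enzyme for full effect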
#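 Human LDH5 at 2 nM final in Tris HCl pH 7.4 with 0.06 mM NADH and 0.2 mM pyruvate, reacted 5 minutes at room temperature. Remaining NADH coupled via diaphorase/resazurin; resorufin fluorescence read at 0 and 20 minutes, normalized to enzyme-free and DMSO wells.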
# RORgamma inh: ROR gamma (mouse) transcription inhibition; P51450; Potency, µM (titrated, usually from 53.6 µM), for the others: at the highest dose activity change, negative = inhibition, usual class: inhibitors; 5.4% of 310,000 active; Drosophila S2 Gal4-RORgamma UAS-luciferase reporter, 20 h; AID 2551; further: potency means the concentration at half of the fitted maximal effect; nearly all actives have a fitted effect of over 60% in size
# Target sequence (P51450 whole entry, looked up, the tested form may be a part): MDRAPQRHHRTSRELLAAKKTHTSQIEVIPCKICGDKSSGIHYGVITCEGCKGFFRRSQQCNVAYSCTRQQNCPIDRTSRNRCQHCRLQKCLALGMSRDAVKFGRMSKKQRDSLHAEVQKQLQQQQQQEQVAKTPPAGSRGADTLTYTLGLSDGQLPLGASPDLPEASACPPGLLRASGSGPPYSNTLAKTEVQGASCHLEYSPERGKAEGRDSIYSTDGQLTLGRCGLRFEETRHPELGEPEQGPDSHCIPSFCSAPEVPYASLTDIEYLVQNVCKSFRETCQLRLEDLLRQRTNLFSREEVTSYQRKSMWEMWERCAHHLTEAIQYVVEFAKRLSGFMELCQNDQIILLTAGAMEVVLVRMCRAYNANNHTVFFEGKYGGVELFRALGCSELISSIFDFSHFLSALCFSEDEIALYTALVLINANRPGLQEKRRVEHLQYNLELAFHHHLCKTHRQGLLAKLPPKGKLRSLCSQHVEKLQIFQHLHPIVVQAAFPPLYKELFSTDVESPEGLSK
#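 Drosophila Schneider cells stably carrying a metallothionein-driven Gal4 DBD–ROR gamma fusion and a UAS-Photinus luciferase reporter were exposed to compound for 1 hr, then induced with copper sulfate (700 uM final) for 20 hr at ambient temperature before luminescence reading.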
# IL1B secr inh: inhibitors of inflammasome signaling (IL-1 beta secretion); THP-1 LPS/ATP IL-1B secretion, AlphaLISA, 16 h; active compounds read low; 4.7% of 360,000 active; activity change, % at 57.5 µM; in the data active means activity change below about -50%; inconclusive means mostly about -30% to -49%
#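 THP-1 cells pretreated 1 hr with compounds (up to 57.5 uM final), then stimulated with LPS (250 ng/mL final) plus ATP (1.25 mM final); secreted IL-1B measured by AlphaLISA after 16 hr, decreased signal indicating inhibition.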
# DT40 TDP1 CPT: DT40-hTDP1 cell growth loss with CPT. chicken DT40 Tdp1-/-;hTDP1 cells + 20 nM CPT, ATP luminescence, 48 h. AID 686979. 12% of 420,000 active. Potency, µM (doses to about 46.2 µM), for inactives: at the highest dose activity change, negative = growth inhibition, hits mostly inhibitors; further: potency means the concentration at half of the fitted maximal effect; nearly all actives have a fitted effect of over 55% in size
#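 Chicken DT40 Tdp1-/- cells stably complemented with human TDP1 were seeded at 400 cells/well in medium containing 20 nM camptothecin, exposed to pin-transferred compounds, and grown at 37 °C for at least 48 hr. Viability was read as ATP luminescence.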
# Active calls of the source: *; u = inconclusive; x = not tested or not shown; ! = repeats disagree; [ ] = dose if it differs, or a comment. Unless noted, the call rests on the fitted dose curve; in most records, active means well fitted curve in the direction sought with a large enough effect; inconclusive means small, poorly fitted or top-dose-only effect, or another doubt; inactive means no such curve, though single readings can be large; an effect the other way counts as inactive or inconclusive. Unless noted, on the % scale 0 is the no-effect control and ±100 the full control effect.
SMILES,Gal4-VP16 FLuc,DT40 TDP1 no CPT,LDHA block,RORgamma inh,IL1B secr inh,DT40 TDP1 CPT
COc1ccc(-c2cc3ccc(OC)cc3oc2=O)c(OC)c1,x,x,8,x,x,x
COc1ccc(/C=C2\SC(=O)N(CC(=O)Nc3cccc(C)c3)C2=O)cc1O,18µM*,u,-6,u,u,14%
COc1ccc(CNC(=O)c2cccc(Oc3ccccc3)c2)cc1,x,x,8,x,x,x
CC1CCC(NC(=O)C2(C)Cc3ccccc3C(=O)N2Cc2ccc(F)cc2)CC1 (stereo unspecified),x,u,-11,x,x,u
COc1ccccc1-c1cccc(-c2nc(C(=O)Nc3nccs3)cc3c2[C@H](CCO)N(C(C)=O)C3)c1,x,5.8µM*,1,x,u,6.5µM*
O=C(Nc1ccc(/C=C/c2nc3ccccc3o2)cc1)c1ccc(F)cc1,3%,u,-5,1%,15,21µM*
CN(C)c1nc(-c2ccccc2)ncc1S(=O)(=O)c1ccccc1,7%[10 µM],u,-3,7%,-6,0%
CCn1c2ccccc2c2nnc(SCCN3CCOCC3)nc21,-1%,u,-2,-16%,12,-20%
CC1CCCN(CCOc2cccc(Oc3ccccc3)c2)C1 (stereo unspecified),10%,u,-10,-12%[1.91 µM],-30,26µM*
CC(=O)Nc1cccc(-c2ccnc3c2CC(C(=O)NCc2cccs2)O3)c1 (stereo unspecified),x,0.65µM*,-10,x,47,0.92µM*
Cn1ccc(C(=O)N/N=C/c2ccncc2)n1,x,15%,-2,x,10,-1%
CC(C)Oc1ccc(C(=O)/C(=C\c2cccnc2)c2nc3ccccc3o2)cc1,x,x,4,x,x,x
CC1CCc2nc(NC(=O)CN3CCOCC3)sc2C1 (stereo unspecified),5%,-20%,-2,38%,13,2%
COc1ccc(NC(=O)Cn2c(C)cc(=O)c3ccccc32)cc1,u,12µM*,-1,14%,39,10µM*
COc1ccccc1-c1cc(NC(C)=O)c2ncc(-c3ccccc3)n2c1,x,9.2µM*,5,x,-28,21µM*
COc1cc(C(=O)Nc2ccc(N3CCCC3)nc2)cc2c1OCCO2,x,x,32,x,x,x
COc1cc(/C=C/c2nc(C#N)c(NCc3ccc4c(c3)OCO4)o2)cc(OC)c1OC,x,x,-24,x,x,x
COc1ccc(NC(=O)CCSc2ccc(C)cc2)cc1S(=O)(=O)Nc1ccccc1Cl,-6%,13µM*,-4,25%,24,u
COc1ccc(C)cc1NC(=O)CSc1nc2ccccc2nc1N1CCCC1,-7%,21µM*,-2,-31%,11,u
COCCNC(=O)NC(=O)COC(=O)c1ccc(COc2ccc3c(C)cc(=O)oc3c2)cc1,x,x,-5,x,x,x
O=C(Nc1ccc2c(c1)OCCO2)C(c1ccnc2ccccc12)N1CCN(C/C=C/c2ccccc2)CC1 (stereo unspecified),x,23µM*,2,x,0,u
CC(=O)c1cccc(NC(=O)CC2C=CCC2)c1 (stereo unspecified),x,x,0,x,x,x
CCCC(=O)N/C(N)=N/c1nc(C)c2ccccc2n1,21%,16µM*,0,1.1µM*,-85*,u
CCc1cccc(NC(=O)COC(=O)Cc2cccc3ccccc23)c1,x,x,-20,x,x,x
N=c1c(C(=O)NC2CCCC2)cc2c(=O)n3ccccc3nc2n1CC1CCCO1 (stereo unspecified),-5%,6%,0,17%,10,5%
COc1ccc2[nH]cc(CCNc3cc(-c4cccnc4)ncn3)c2c1,-7%,-25%,x,0%,x,u
CC(=NO)C1CCC2C3CCC4=CC(=NO)CCC4(C)C3C(O)CC12C (stereo unspecified),x,16µM*,-3,x,25,13µM*

# Assay outcomes: PubChem, National Center for Advancing Translational Sciences (NCATS)
